Values without a mark were called inactive. Calls of active or inactive are those of the source. Rule as the data show it, unless noted: active = inhibition above about 25%; inactive = the rest.
Tests used:
[1] = target: Nuclear receptor coactivator 1 (Homo sapiens) (UniProt Q15788); assay: SRC1 coactivator transcriptional activity inhibitors, confirmation, cell-based, luminescence, quadruplicate (AID 588820;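 active = mean inhibition above 46.68%, the untreated control wells mean plus 3 SD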;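 also: 0% = DMSO wells and 100% = gossypol 36 µM treated wells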); conditions: HEK293 GAL4-SRC1 luciferase reporter, at 3.6 µM, stronger effect = higher value
Sequence of Nuclear receptor coactivator 1 (Homo sapiens) (Q15788 whole entry, looked up, the tested form may be a part): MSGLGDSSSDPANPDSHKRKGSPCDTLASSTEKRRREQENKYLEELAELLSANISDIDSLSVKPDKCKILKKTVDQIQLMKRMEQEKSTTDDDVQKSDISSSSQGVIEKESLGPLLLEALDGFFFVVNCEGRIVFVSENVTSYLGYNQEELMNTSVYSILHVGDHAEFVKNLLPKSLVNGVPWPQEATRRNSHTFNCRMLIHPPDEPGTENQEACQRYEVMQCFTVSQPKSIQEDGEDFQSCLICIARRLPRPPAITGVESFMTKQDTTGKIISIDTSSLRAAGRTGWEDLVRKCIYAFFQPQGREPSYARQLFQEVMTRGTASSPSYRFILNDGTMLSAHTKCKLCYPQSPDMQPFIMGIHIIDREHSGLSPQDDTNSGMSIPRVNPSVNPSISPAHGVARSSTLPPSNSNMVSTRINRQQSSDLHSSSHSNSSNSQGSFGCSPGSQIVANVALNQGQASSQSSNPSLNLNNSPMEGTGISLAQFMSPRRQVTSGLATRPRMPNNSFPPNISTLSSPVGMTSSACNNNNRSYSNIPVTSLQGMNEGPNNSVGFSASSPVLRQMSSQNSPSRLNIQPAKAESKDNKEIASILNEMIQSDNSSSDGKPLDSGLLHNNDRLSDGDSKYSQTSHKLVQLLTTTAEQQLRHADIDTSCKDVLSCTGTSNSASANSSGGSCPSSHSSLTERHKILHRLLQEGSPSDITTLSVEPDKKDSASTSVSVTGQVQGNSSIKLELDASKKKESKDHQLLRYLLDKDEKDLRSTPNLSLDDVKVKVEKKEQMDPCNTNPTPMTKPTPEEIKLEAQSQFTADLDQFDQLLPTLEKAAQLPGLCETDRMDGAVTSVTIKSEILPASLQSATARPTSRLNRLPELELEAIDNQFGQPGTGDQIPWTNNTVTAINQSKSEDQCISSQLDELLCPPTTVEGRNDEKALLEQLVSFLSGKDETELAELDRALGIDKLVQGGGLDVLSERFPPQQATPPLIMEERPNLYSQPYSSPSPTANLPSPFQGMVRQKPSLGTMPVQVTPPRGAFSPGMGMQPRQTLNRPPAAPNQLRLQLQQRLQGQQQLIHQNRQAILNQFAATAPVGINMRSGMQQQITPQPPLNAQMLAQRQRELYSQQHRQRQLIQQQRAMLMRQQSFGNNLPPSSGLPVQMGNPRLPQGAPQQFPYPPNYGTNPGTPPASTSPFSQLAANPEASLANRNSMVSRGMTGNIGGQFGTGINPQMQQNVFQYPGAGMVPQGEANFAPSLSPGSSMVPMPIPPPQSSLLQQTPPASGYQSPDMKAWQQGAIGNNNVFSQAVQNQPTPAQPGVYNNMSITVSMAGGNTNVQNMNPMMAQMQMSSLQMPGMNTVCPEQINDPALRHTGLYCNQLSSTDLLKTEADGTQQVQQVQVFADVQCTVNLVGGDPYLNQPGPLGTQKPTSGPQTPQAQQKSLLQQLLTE

[2] = VP16 transactivation inhibitors, counter-screen for SRC1 inhibitor project, cell-based, luminescence, high throughput (AID 588824); conditions: cell-based VP16 transactivation luciferase luminescence; at 3.6 µM; stronger effect = higher value

Structure (SMILES) | inhibition [1] | inhibition [2]
CCN(CC(=O)Nc1c(F)cccc1F)C(=O)Cc1csc(-c2ccccc2)n1 | -10.5% | -7.28%
O=C(NCc1ccccn1)c1ccc(OC2CCN(Cc3ccc(F)cc3F)CC2)cc1 | -0.3% | 3.5%
O=C(Nc1ccc(S(=O)(=O)N2CCCCC2)cc1)C1CCN(C(=O)c2ccc(F)cc2)CC1 | 7.57% | -1.11%
Cc1cccc(C(=O)OCC(=O)NNC(=O)c2cccs2)c1O | -18.5% | -2.62%
COC(=O)C1CCCCN1C(=O)c1cc(COc2cccc3cnccc23)on1 (stereo unspecified) | 30.8% | 43.3% (active)
COc1cc(C(=O)Nc2cccc(-c3cn4cccnc4n3)c2)cc(OC)c1OC | -27.4% | -27.3%
COc1ccc(Nc2nc(-c3cccs3)nc3ccccc23)cc1S(=O)(=O)N1CCOCC1 | -30.8% | -9.26%
O=C(NC(=S)Nc1cccc(Cl)c1N1CCCCC1)c1ccco1 | -11.6% | 7.26%
COc1ccc(-c2ocnc2C(=O)NCc2nn(-c3ccccc3)nc2C)cc1 | -0.81% | 15%
CC(=O)NC(c1cc(Cl)c2cccnc2c1O)C1CC1 (stereo unspecified) | 30.9% | 8.51%
Cc1ccc(S(=O)(=O)N2CCN(C(=O)c3ccc(S(=O)(=O)N4CCCC4)cc3)CC2)cc1 | 1.07% | 9%
Cc1cccc(C)c1NC(=O)CNC(=O)Cc1c[nH]c2ccccc12 | -0.57% | -1.35%
O=C(NC1CCCC1)C1CCN(C(=O)c2cccc(Cl)c2)CC1 | -22.6% | -3.66%
COc1cc(OC)c(NS(=O)(=O)c2ccc(Cl)c(C(=O)OC(C)C(=O)N3CCCC3)c2)cc1Cl (stereo unspecified) | -10.2% | 10.7%
O=C1c2cccc(NCCCNCCO)c2C(=O)c2cccc(NCCCNCCO)c21 | 7.28% | 16.3%
N#Cc1ccc(Oc2ccc(C(F)(F)F)cc2NC(=O)c2ccc(F)cc2)cc1 | 6.71% | 1.11%
COc1cccc(/C=N/NC(=O)CNC(=O)C2COc3ccccc3O2)c1O (stereo unspecified) | 21.7% | 8.91%
COc1ccc(CNc2nc(C)cc(C)c2C#N)cc1 | -9.61% | -3.68%
CC1Sc2ccc(C(=O)Nc3ccc(S(=O)(=O)N(C)C)cc3)cc2NC1=O (stereo unspecified) | 9.77% | 6.36%
COc1ccc(-c2nc(-c3ccc(NC(=O)c4ccncc4)cc3)no2)cc1OC | -3.19% | 41.4% (active)
CCOC(=O)c1c(CN(CC)CC)n(C)c2cc(Br)c(O)cc12 | 6.72% | 2.67%
O=C(CC1CCC1)Nc1cccc2c([N+](=O)[O-])cccc12 | 9.39% | -5.85%

Structure (SMILES) | inhibition [1] | inhibition [2]
CC(C)C[C@H]1CNC(=S)N1C[C@H]1CCCN1C[C@H](CC(C)C)N1C[C@H](CC(C)C)N(CCc2ccccc2)C1=S | -1.01% | 1.5%
C=CCn1c(Oc2ccccc2F)nc2c1c(=O)n(C)c(=O)n2C | 46.6% | 23.6%
CC(C)N1C(=O)/C(=C\c2nc3ccccc3c(=O)n2-c2ccccc2)c2ccccc21 | 7.4% | 24.2%
Cc1ccc(NC(=O)c2cc(=O)c3ccccc3o2)cc1S(=O)(=O)N1CCCCC1 | -9.96% | 7.05%
CCNC(=O)C1(C)CCCN(Cc2ccc3ccccc3c2Br)C1 (stereo unspecified) | 11% | 13.3%
Cc1ccc(CNc2nc(-c3cccs3)nc3ccccc23)cc1 | -2.3% | 14.8%
Cc1nn(-c2ccccc2)c(C)c1NC(=O)COC(=O)C1CC(=O)N(CCc2ccccc2)C1 (stereo unspecified) | -14.4% | 2.89%
N=c1c(C(=O)NCCc2ccccc2)cc2c(=O)n3ccccc3nc2n1CCCN1CCOCC1 | 6.5% | 18.9%
CCN(CC)CCNC(=O)CCN1N=C(c2ccccc2)CCC1=O | -4.6% | -9.8%
CCSc1nnc(NC(=O)C(C)(C(F)(F)F)C(F)(F)F)s1 | -15.3% | 4.32%
CN=C(C)/C(C(=O)OC)=C(/O)c1c(F)cccc1F | -28.3% | 3.9%
O=C(Nc1ccn(Cc2c(F)c(F)c(F)c(F)c2F)n1)c1ccc(COc2ccccc2Cl)cc1 | 3.66% | 8.16%
Cn1ccnc1SCC(=O)NC1(C#N)CCCCC1 | -19.4% | -3.8%
Cc1ccc(C(C(=O)NCc2ccccc2)N(Cc2cccs2)C(=O)c2ccc3c(c2)OCCO3)cc1 (stereo unspecified) | -21.8% | -1.97%
COc1cc(C(C)=O)ccc1OCC(=O)Nc1ccccc1N1CCCCC1 | 9.15% | 8%
COc1ccccc1-n1nnnc1SC(C)C(=O)NC1CCCC1 (stereo unspecified) | -17.1% | -10.9%
c1ccc(-c2cn(-c3ccccc3)c3ncnc(N4CCCCC4)c23)cc1 | 1.38% | 9.49%
CN(C(=O)c1cccc(NC(=O)Cc2ccc(NC(=O)C3CCCN(C(=O)CCc4ccccc4)C3)cc2)c1)C1CCCC1 (stereo unspecified) | -3.52% | 19.6%
O=S(=O)(Nc1ccc2c(c1)OCCO2)c1cccs1 | 1.12% | -9.45%
COc1cc(C=C2CCCC(=Cc3ccc(OCC4CO4)c(OC)c3)C2=O)ccc1OCC1CO1 (stereo unspecified) | -119% | 9.37%
CCN(CC)CCNC(=O)c1ccc(NC(=O)C2CCN(c3ncnc4sc(C)c(C)c34)CC2)cc1 | 24.3% | 17.3%

Reference: PubChem BioAssay
